Source: PubChem BioAssay (NCI)
About 79,000 compounds went through this panel and 15% of them were active in at least one assay; those are over-represented in the sample as a whole. The source made the active and inactive calls. Cut-off read from the data, not from the text of the source: active = growth inhibition above about 70%; inactive = the rest.

Key:
[1] = NCI Yeast Anticancer Drug Screen. Data for the rad50 strain (AID 155);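 note: 0% = growth of vehicle-only cultures of the same strain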; details: S. cerevisiae rad50 strain growth inhibition; at 50.0 µM; hits give high values
Procedure, shortened: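 DNA repair mutant yeast, compound exposure, growth read-out; inhibition is taken relative to vehicle.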

[2] = NCI Yeast Anticancer Drug Screen. Data for the mec2-1 strain (AID 157); details: S. cerevisiae mec2-1 strain, at 50.0 µM, hits give high values
Procedure, shortened: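 Compounds were applied to mec2-1 yeast cells. Their growth was then compared with that of vehicle-treated cultures to give growth inhibition.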

[3] = NCI Yeast Anticancer Drug Screen. Data for the cln2 rad14 strain (AID 165);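 note: 0% = growth equal to vehicle treated cultures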; details: S. cerevisiae cln2 rad14 strain, at 50.0 µM, hits give high values
Procedure, shortened: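 Strain: cln2 rad14 yeast, altered in cell cycle control and DNA damage repair. Read-out: growth inhibition vs vehicle.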

[4] = NCI Yeast Anticancer Drug Screen. Data for the bub3 strain (AID 167); details: S. cerevisiae bub3 mutant strain, at 50.0 µM, hits give high values
Procedure, shortened: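 In this screen, a yeast mutant lacking normal mitotic checkpoint function is challenged with compound. Relative growth versus vehicle gives the inhibition value.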

[5] = NCI Yeast Anticancer Drug Screen. Data for the mlh1 rad18 strain (AID 175); details: S. cerevisiae mlh1 rad18 strain growth inhibition; at 50.0 µM; hits give high values
Procedure, shortened: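 A repair-deficient yeast strain is exposed to test compound, and growth is scored relative to vehicle-treated controls.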

[6] = NCI Yeast Anticancer Drug Screen. Data for the sgs1 mgt1 strain (AID 161);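 note: 0% = growth of cultures given vehicle only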; details: S. cerevisiae sgs1 mgt1 strain, at 50.0 µM, hits give high values
Procedure, shortened: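 Compounds are added to genetically altered yeast, and growth is compared with cultures given vehicle alone to give percent inhibition.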

Measured: growth inhibition

CCOC(=O)C1(C(=O)OCC)CC1c1ccccc1 (stereo not given)
inactive: [1] 4.6% | [2] -32.5% | [3] -0.6% | [4] -11.7% | [5] -3.2%

CC1=C(C(=O)Nc2cccc3c2C(=O)NC3=O)CC(C(=O)Nc2cccc3c2C(=O)NC3=O)=C(C)N1
inactive: [1] -51% | [2] -18.6% | [3] -25.8% | [4] -10.9% | [5] -25.8%

NC(Cc1ccccc1F)C(=O)O (stereo not given)
inactive: [1] 5.95% | [2] -18.6% | [3] 13.6% | [4] 4.9% | [5] 11.2%

CC1=NN(c2ccccc2)C(N)C1 (stereo not given)
inactive: [1] 17.7% | [2] 17.7% | [3] 11.5% | [4] 25.4% | [5] 13.2%

COCc1ccc(C(=O)Nc2c(N)ncnc2N)cc1
inactive: [1] 5.4% | [2] 13.7% | [3] 0.9% | [4] 23.7% | [5] -0.1%

CSc1cc2c(cc1[N+](=O)[O-])C(=O)c1ccccc1-2
inactive: [1] -1.85% | [2] 5.75% | [3] 0.6% | [4] 4.05% | [5] 5.6%

O=C(CCC(=O)Nc1cccc([N+](=O)[O-])c1)CC(=O)c1ccc(Cl)cc1
inactive: [1] -26.6% | [2] -4% | [3] -25% | [4] -12.1% | [5] -23.3%

O=C(O)c1ccccc1P(=O)(O)c1ccccc1
inactive: [1] -13% | [2] -10.3% | [3] 5.35% | [4] -6.85% | [5] -31.2%

O=C(O)C1c2ccccc2C(C(=O)O)c2ccccc21 (stereo not given)
inactive: [1] -6.4% | [2] -2.25% | [3] 19.9% | [4] 13% | [5] 31.8%

O=C(CN1CCCCC1)c1ccc(CCc2ccc(C(=O)CN3CCCCC3)cc2)cc1
inactive: [1] 35% | [2] 11.3% | [3] -61.1% | [4] 6.5% | [5] 32.2%

CC(=O)N(c1ccc(F)c(F)c1)c1ccc(F)c(F)c1
inactive: [1] -18.3% | [2] -5.55% | [3] 1.5% | [4] 19.6% | [5] 14.2%

O=C1CCSc2nc(-c3ccc4c(c3)OCO4)nn21
inactive: [1] 7.2% | [2] -8.5% | [3] 15.2% | [4] 4.6% | [5] 9.2%

CCOC(=O)C(C#N)C1CC2CCC1C2 (stereo not given)
inactive: [1] -30.2% | [2] -57.4% | [3] -4.9% | [4] -27.1% | [5] -56.8%

CCCCCCCCCCCCN=Cc1cc(Cc2ccc(O)c(C=NCCCCCCCCCCCC)c2)ccc1O
active: [1] 85.7% | [2] 80.4% | [3] 84.2% | [4] 83.7% | [5] 96%

N#CCCN(CCC#N)c1ccc(C(=O)NN)cc1
inactive: [1] -18.1% | [2] -15.9% | [3] 25.2% | [4] -8.8% | [5] -5.3%

C/C(CC(=O)Nc1ccc([N+](=O)[O-])cc1)=N/N=C(N)N
inactive: [1] -4.25% | [2] -16% | [3] 17.1% | [4] -10.8% | [5] 2.6%

Oc1ccc(CN=Cc2ccccc2)cc1
inactive: [1] 0.05% | [2] 3.3% | [3] -14.9% | [4] -15.6% | [5] -10.1%

CC1=CC[N+](C)(C)C(C(N)=O)C1 (stereo not given)
inactive: [1] -5% | [2] -12.8% | [3] 9.95% | [4] 20.9% | [5] -18.1%

CSCCC(NCCC#N)C(=O)O (stereo not given)
inactive: [1] -7.05% | [2] 19.4% | [3] -12.9% | [4] -27.9% | [5] 2.85%

CCOC(=O)/C(=C\c1ccc[nH]1)C(=O)c1ccccc1
inactive: [1] 48% | [2] -5.9% | [3] 27.6% | [4] 20.1% | [5] 9.05%

O=[N+]([O-])c1ccccc1N=Nc1c(O)[nH]c2c(Cl)cc(Cl)cc12
inactive: [1] -25.9% | [2] -35.6% | [3] -16.2% | [4] -45.4% | [5] -47.4%

COc1cc([N+](=O)[O-])c(OC)cc1N
inactive: [1] 2.45% | [2] -8.3% | [3] -27.4% | [4] -27.4% | [5] 27.6%

Cc1cccc[n+]1CC(=O)c1ccccc1
inactive: [1] 17.2% | [2] 31.2% | [3] -3.65% | [4] 18.6% | [5] 20.9%

NC(Cc1cc(I)c(O)c(I)c1)C(=O)O (stereo not given)
inactive: [1] -0.95% | [2] -6.05% | [3] 8.2% | [4] 8.3% | [5] 1.35%

CCN(CC)Cc1cc(-n2cnc3c(=S)nc[nH]c32)ccc1O
inactive: [1] -3.15% | [2] -12.4% | [3] 3.45% | [4] -5.65% | [5] -3.2%

CCCCCCCCCCCC(=O)Nc1cc(Cl)c(OC)cc1OC
inactive: [1] -17.4% | [2] 6.75% | [3] -32.8% | [4] 7.1% | [5] 48.4%

COC(=O)C1CCC(=O)N1Cc1csc(-c2ccccc2)n1 (stereo not given)
inactive: [1] -12.1% | [2] -6.95% | [3] -24.7% | [4] -14.8% | [5] -11.8%

O=[N+]([O-])c1ccc(OC2OC(CO)C(O)C(O)C2O)cc1 (stereo not given)
inactive: [1] 31.2% | [2] -0.45% | [3] 5.1% | [4] 24% | [5] 10.2%

C/C(=N\N(c1ccccc1)c1ccccc1)c1c(O)cc(C)oc1=O
inactive: [1] -25.8% | [2] 8.2% | [3] -27.4% | [4] 3.05% | [5] 14.8%

O=[N+]([O-])c1cc(Cl)ccc1NC(Nc1ccc(Cl)cc1[N+](=O)[O-])C(Cl)(Cl)Cl
inactive: [1] 44.5% | [2] 10.1% | [3] -31.9% | [4] 3.6% | [5] 35.8%

Cc1cc(N(CCC#N)CCC#N)ccc1/C=C1N=C(/C=C\c2ccccc2)N(NC(=O)CC(=O)Nc2ccccc2Cl)C\1=O
inactive: [1] 14.6% | [2] -0.8% | [3] 11.3% | [4] 2.8% | [5] 5.05%

COc1cccc(NC(=O)CSc2nnc(-c3ccc(NC(C)=O)cc3)o2)c1
inactive: [1] -29.2% | [2] -15.5% | [3] 6.15% | [4] -25.4% | [5] -16.9%

Oc1ccccc1C=Nc1ccccc1N=Cc1ccccc1O.[Zn]
inactive: [1] 6.45% | [2] 4% | [3] 26.5% | [4] -4.05% | [5] 12.9%

O=P(CCC(CC(F)(F)C(F)(F)C(F)(F)C(F)(F)C(F)(F)C(F)(F)C(F)(F)F)P(=O)(N1CC1)N1CC1)(N1CC1)N1CC1 (stereo not given)
inactive: [1] 5.1% | [2] 3.5% | [3] -5.1% | [4] -0.35% | [5] 2.35%

Cc1ccc(S(=O)(=O)O/C=C2/CCOC2=O)cc1
inactive: [2] 43.2% | [6] 29.9% | [3] 28.8% | [4] 38.2% | [5] 60.9%

C[CH2][Sn]([CH2]C)([O]C(=O)c1ccc2c(c1)OC(C)(C)O2)[O]C(=O)c1ccc2c(c1)OC(C)(C)O2
inactive: [2] 52.1% | [6] 4.7% | [3] 41.4% | [4] 14% | [5] -2.7%

COc1ccc2nc3cc(Cl)ccc3c(NN3CCN(CCO)CC3)c2c1
inactive: [2] -7.9% | [6] -20.1% | [3] 0.25% | [4] 2.3% | [5] -3.6%

Cc1ccnc(N=C/C=C2/C=CC=CN2O)c1
inactive: [2] -9.35% | [6] 1.75% | [3] 5.55% | [4] -8.45% | [5] -11.8%

CC(N(C)Cc1ccccc1)C(C)(O)c1ccccc1 (stereo not given)
inactive: [2] 6.55% | [6] 7.75% | [3] -24.9% | [4] 51% | [5] 30.8%

O=C(NCCCCN1CCCC1)C(c1cc2ccccc2s1)C1CCCCC1 (stereo not given)
inactive: [2] 9.25% | [6] 42.2% | [3] 4.25% | [4] 24.2% | [5] 33.1%

O=C(O)C(Sc1ccccc1)c1ccccc1 (stereo not given)
inactive: [2] -8.2% | [6] -0.05% | [3] -32.4% | [4] -21.9% | [5] -21.6%

O=C1C2=Cc3ccccc3OC2(O)Oc2ccccc21 (stereo not given)
inactive: [2] 6.4% | [6] -3.35% | [3] 3.35% | [4] 1.8% | [5] -73.2%

O=C(Nc1ccc(F)cc1)Nc1cccc(C(=O)O)c1
inactive: [2] 7.9% | [6] 6.4% | [3] 7.6% | [4] 22.4% | [5] 12.2%

CC(Nc1cccc(Cl)c1)c1ccncc1 (stereo not given)
inactive: [2] 12% | [6] -15.2% | [3] -5.55% | [4] 24.6% | [5] -11.4%

CCC(CC)C(O)(C(=O)O)C(CC)CC
inactive: [2] 13.7% | [6] 3.95% | [3] 3.3% | [4] 8.5% | [5] 32.8%

Cc1ccc(C(CCCl)OC(C)C)cc1 (stereo not given)
inactive: [2] 7.35% | [6] 22% | [3] 25.2% | [4] 22.6% | [5] 17.8%

O=C(O)Cc1ccc(OCCCCCOc2ccc(CC(=O)O)cc2)cc1
inactive: [2] 0.25% | [6] 20.6% | [3] -49.9% | [4] -12% | [5] 4.35%
